# About 83,000 compounds went through this panel and 20% of them were active in at least one assay; those are over-represented in the sample as a whole.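 Interpretation: 100, growth as untreated; towards 0, rising growth inhibition; 0, no net growth; 0 to -100, cell death. Compounds scoring below 10 were considered active.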 Values without a mark were called inactive. Calls of active or inactive are those of the source.
# System: ACHN renal
# Test: NCI-60 one-dose screen, 48 h (100 = growth as untreated, 0 = no growth, -100 = all killed)
# Settings: 10 µM unless noted
# Description: Growth inhibition of the ACHN human tumor cell line is measured as a screen for anti-cancer activity. Cells are grown in 96 well plates and exposed to the test compound for 48 hours. Compounds are tested at a single concentration, which is 10^-5 M for most compounds. The reported endpoint is percent growth (GI% or GIPRCNT), where numbers from 0 - 100% represent growth inhibition, and numbers from -100% - 0 represent cell death. For example, a value of 40 represents 60% growth inhibition. A value of 0 means no net growth occurred over the course of the experiment. A value of -40 indicates 40% of cells at the beginning of the experiment died by the end of the experiment. A value of -100 means all cells are dead at the end of the experiment.
# NCI-60 Human Tumor Cell Lines Screen was performed using the standard one-dose NCI protocol, which is described in more detail at https://dtp.cancer.gov/discovery_development/nci-60/default.htm.
# Compounds with GIPRCNT values below 10 were considered active. Activity score was based on GIPRCNT using the following formula: […]
# Score is 0 for GIPRCNT values of 100 or above, 50 for GIPRCNT values of 0, and 100 for GIPRCNT values of -100.
row,SMILES,growth
1,O=C(Nc1ccccc1)NS(=O)(=O)c1c[nH]c(=S)[nH]c1=O,108%
2,O=C1CC23OC(C(O)c4ccccc4N12)C1C(c2ccccc2)=NOC13 (stereo not given),52.7%
3,COc1ccc2nc(-c3ccc(OC)c(OC)c3)cc(-c3nnc(SCC(=O)Nc4ccc(/C(C)=N\O)cc4)n3-c3ccccc3)c2c1,75.5%
4,COc1ccc(C(=O)c2cc(OC)c(C)c(OC)c2)cc1OC(=O)CCl,41.5%
5,COc1ccccc1N1CCN(CCCOc2ccc(C(=O)/C=C3/C(=O)Nc4ccccc43)cc2)CC1,74.2%
6,Cc1cc(C)c(NC(=O)c2sc3nc4c(cc3c2N)CCCCCC4)c(C)c1,72.4%
7,COc1ccc(-c2nc(C#N)c(NCC(c3ccco3)N3CCCC3)o2)cc1 (stereo not given),43.9%
8,OCCNc1nc(NCCO)nc(Nc2ccc(C3=NN(c4cc(Cl)cc(Cl)c4)C(c4ccc(C(F)(F)F)cc4)C3)cc2)n1 (stereo not given),29.6%
9,C=C1C(=O)O[C@H]2[C@H]1CC/C(COC(=O)CCCCCCCC(=O)OC/C1=C/CC[C@@]3(C)O[C@H]3[C@H]3OC(=O)C(=C)[C@@H]3CC1)=C\CC[C@@]1(C)O[C@@H]21,-24.8% (active)
10,C#C[C@@]1(O)[C@@H](CO)O[C@@H](n2cc(I)c3c(N)ncnc32)[C@@H]1O,5.08% (active)
11,C[C@H](Oc1cc(-c2cnn(C3CCNCC3)c2)cnc1N)c1c(Cl)ccc(F)c1Cl,75.6%
12,CCCCOc1nc2ccc(C)cc2cc1/C=C/C(=O)/C=C/c1ccc2c(c1)OCO2,103%
13,C#CC[C@@H]1C[C@]2(C)[C@H]3CC[C@@H]4[C@H]5[C@H](C(=C)C)CC[C@]5(C(=O)O)CC[C@@]4(C)[C@]3(C)CC[C@H]2C(C)(C)[C@H]1O,6.77% (active)
14,COc1cc(NCC(=O)Nc2cc(Nc3cccc(C(F)(F)F)c3)ncn2)c(Cl)c(OC)c1Cl,95.7%
15,CC1=C/C(=N\N=C2/C=C(C)CC(C)(C)C2)CC(C)(C)C1,110%
16,C=C1C(=O)O[C@H]2[C@H]1CC/C(C=Nc1c(N)cc(F)cc1Br)=C\CC[C@@]1(C)O[C@@H]21,63.4%
17,COc1cccc(NC(=O)Nc2ccc(Oc3ncnc4[nH]c(C)c(C)c34)cc2)c1,73.6%
18,Cc1c(Cl)cccc1NC(=O)c1sc2nc3c(cc2c1N)COCC3,44.2%
19,CCCCn1c2cc(OCc3cn(-c4ccc(Cl)cc4)nn3)ccc2c2ccnc(C)c21,-47.5% (active)
20,O=CN1N=C(c2ccc(F)cc2)CC1c1cccc(Nc2ccnc3cc(C(F)(F)F)ccc23)c1 (stereo not given),54.4%

row,SMILES,growth
1,COC1=CC=CC2(OC)C3(O)CCCc4cccc(c43)N3C(=O)COC132 (stereo not given),105%
2,Cc1nccc2c3ccc(OCc4cn(-c5ccccc5)nn4)cc3n(CCCc3ccccc3)c12,72%
3,Cc1cccc(C)c1NC(=O)CN(CC(C)C)CC(O)COc1ccccc1 (stereo not given),104%
4,Nc1ccccc1NC(=O)c1ccc(CSc2nc(N3CCOCC3)c3cccn3n2)cc1,16.3%
5,COc1ccc(-c2cc(-c3nnc(SCC(=O)Nc4ccc(C(C)=O)cc4)o3)c3ccccc3n2)cc1,-11.6% (active)
6,COc1ccc(C(=S)c2cc(OC)c(OC)c(OC)c2)cc1OC(=O)CCl,41.9%
7,COc1cc(C2=NN(C(C)=O)C(c3cccc(Nc4ccnc5cc(C(F)(F)F)ccc45)c3)C2)cc(OC)c1OC (stereo not given),58.5%
8,COC(=O)c1oc2c(C(=O)/C=C/c3ccc(OC)cc3)c(OCCCN3CCCCC3)ccc2c1C,28%
9,COc1cc(-c2nn(-c3ccc(Br)cc3)cc2CO)ccc1O,100%
10,CCc1n(Cc2ccc3ccccc3c2)c2ccccc2[n+]1Cc1ccc2ccccc2c1,96.5%
11,Cc1[nH]c(N=Nc2ccccc2)nc1N=Nc1ccccc1,7.3% (active)
12,C=C(C)[C@@H]1CC[C@]2(C(=O)NCCCO)CC[C@]3(C)[C@H](CC[C@@H]4[C@@]5(C)CCCNC(C)(C)[C@@H]5CC[C@]43C)[C@@H]12,89.5%
13,COc1ccc2[nH]c(=O)c(/C=C/C(=O)c3ccccc3OC)cc2c1,38.8%
14,O=C1NC(SCc2ccc(F)cc2)=N/C1=C/c1cccc(OCc2ccc(Cl)cc2)c1,-53.7% (active)
15,Cc1nnc(/N=C2\NC(=O)/C(=C/c3ccsc3)S2)s1,106%
16,OCCNc1nc(NCCO)nc(Nc2ccc(C3=NN(c4ccc(Cl)cc4)C(c4ccc(Cl)cc4)C3)cc2)n1 (stereo not given),51.1%
17,CC(C)(C)c1nc2c(s1)c1nc(N)ncc1c1ccc(NS(=O)(=O)c3c(F)cccc3F)c(F)c12,22.6%
18,O=C(Nc1cc(=O)[nH]c(=O)[nH]1)C(Cl)Cl,111%
19,COc1cc(C(=O)Nc2cc(O)c(C/C=C(\C)CCC=C(C)C)c(O)c2)cc2c1O[C@]1(C)CC[C@@H](O)C(C)(C)[C@H]1C2,18.5%
20,COc1ccc(-c2[nH]c3ccc(OC)cc3c2C=C(C#N)C#N)cc1,63.9%

# — PubChem BioAssay (NCI)
